Inconclusive results are not listed. Where a call stands in place of a potency, no number is given. Active and inactive are the calls of the source. The call rests on the fitted dose curve.
Potency means the concentration at half of the fitted maximal effect.

A short description of this experiment: qHTS for Inhibitors of Cell Surface uPA Generation: Wild-type Protective Antigen (WT-PrAg) Counterscreen for Cherry-picked Compounds. The conditions noted are these: cells, WT protective antigen toxicity counterscreen; series mostly up to 115 µM. A general note: In qHTS, concentration-response curves come from the screen itself.
Turning to `CC(C)(C)S(=O)(=O)N1C[C@H]2CC/C=C\C/C(c3ccccc3)=C\2[C@@H]1CCO`, the Potency result was “inactive”.
To `O=C(NCC1CCCO1)c1ccc(NC(=O)c2ccc([N+](=O)[O-])cc2)cc1` (stereo not given) belongs “inactive”; to `Cc1cc(=O)n2nc(N3CCCC(C(=O)NCc4ccc(Cl)cc4)C3)sc2n1` (stereo not given), “inactive”; to `COC(=O)C(CCSC)NC(=O)Cn1ncc2c(=O)oc3ccccc3c21` (stereo not given), “inactive”.
To `CC1=CC(C)(C)N2C(=O)C3(NCCc4c3[nH]c3ccccc43)c3cc(C)cc1c32` (stereo not given) belongs 2.33 µM (active); to `O=C(Nc1cccc(-c2nn[nH]n2)c1)c1ccc(Cl)s1`, “inactive”.
The value for `Cc1ccccc1NC1c2ccccc2C(=O)N1Cc1ccco1` (stereo not given) was “inactive”; that for `CCN(C1CCS(=O)(=O)C1)S(=O)(=O)c1ccc2ccccc2c1` (stereo not given) was “inactive”.
For the compound `CCCCn1c(N)c(N(Cc2ccccc2OC)C(=O)COc2ccc(C)cc2)c(=O)[nH]c1=O`, the Potency entry is “inactive”.
To `CC(=O)NCCc1cnc[nH]1` belongs “inactive”; to `CCCCCn1c(=O)c(C(=O)Nc2ccccn2)c(O)c2ccccc21`, “inactive”; to `COc1ccc(NS(=O)(=O)c2c(C)n(C)c(=O)n(C)c2=O)cc1OC`, “inactive”.
Take `O=C(Nc1ccnn1C1CCN(CCCC2CCCC2)CC1)c1ccccc1`: the Potency result was “inactive”.
For the compound `N#CCCN(C(=O)COC(=O)c1ccc2c(c1)NC(=O)CS2)c1ccc2c(c1)OCCO2`, the Potency result was “inactive”.
In the case of `O=C1N[C@@H](Cc2c[nH]c3ccccc23)C(=O)N[C@H]1Cc1ccccc1`, the Potency entry is “inactive”.
The value for `CN(C)c1cccc(C(=O)N(C)C2CCCN(Cc3ccccc3F)C2)c1` (stereo not given) was 23.3 µM (active); that for `Brc1ccsc1/C=N/Nc1ccccc1` was “inactive”.
To `S=C(Nc1ccccc1Oc1ccccc1)NC1CCCC1` belongs “inactive”.
Regarding `CCN(CC)S(=O)(=O)c1cc(NC(=O)COC(=O)C2CCC2)ccc1C`, the Potency result was “inactive”.
Turning to `CNC(=S)N1C2CCCC1CC(NC(=O)c1ccc(F)cc1)C2` (stereo not given), the Potency result was “inactive”.
To `CCOC(=O)N1CCc2c(sc3nc4n(c(=O)c23)N=C(C)CS4)C1` belongs “inactive”.
Turning to `CCN(CC)CCCn1c2c(c(SCC(=O)Nc3cccc4ccccc34)nc1=O)CCC2`, the Potency entry was “inactive”.
The value for `CCOc1ccc(Cl)cc1/C=N/NC(=O)c1ccccc1` was “inactive”.
As to `COc1ccc(CC(=O)NNS(=O)(=O)c2ccccc2[N+](=O)[O-])cc1OC`, the Potency entry was “inactive”.
To `CCOC(=O)c1ccc(N=Cc2c(O)n(-c3ccc(OC)cc3)c(=S)[nH]c2=O)cc1` belongs “inactive”; to `Cc1[nH]c(=O)[nH]c(=O)c1S(=O)(=O)N1CCCc2ccccc21`, “inactive”.
The value for `CCNc1nc(Nc2ccc(C)c(Cl)c2)c2cnn(C)c2n1` was “inactive”; that for `Cc1nc(SCC(=O)NCCN2C(=O)CSC2=O)nc(C)c1C` was “inactive”.
Turning to `O=C(NCCS(=O)(=O)N1CCC2(CC1)OCCO2)c1ccc(F)cc1`, the Potency result was “inactive”.
To `CCOC(=O)N1CCN(c2c(NCCCN3CCCCCC3)c(=O)c2=O)CC1` belongs “inactive”; to `CN(C)S(=O)(=O)c1ccc(NC(=O)COC(=O)CC2CC3CCC2C3)cc1` (stereo not given), “inactive”; to `CCc1ccc(NC(=O)Cn2cnc([N+](=O)[O-])c2)cc1`, “inactive”.
With `COCCN(CCOC)c1nc(-c2ccc(C)cc2)nc2ccccc12`, the Potency result is “inactive”.
Consider `Cc1nn(-c2ccc(F)cc2)c(C)c1NS(=O)(=O)c1ccc(Cl)cc1`, for which the Potency result was “inactive”.
In the case of `Cc1cccc(NC(=O)c2cc3c(=O)n4ccccc4nc3s2)c1`, the Potency entry was “inactive”.
To `O=C(Nc1ccc2c(c1)CCC2)Nc1ccc2c(c1)OCO2` belongs “inactive”; to `C[N+](C)(C)CCOC(=O)CBr`, “inactive”.
The value for `COc1ccc(-n2nnnc2SCC(=O)Nc2nnc(C)s2)cc1` was “inactive”; that for `CCC(=O)N(Cc1cc2ccc(C)cc2[nH]c1=O)c1ccccc1OC` was “inactive”.
To `O=C1[C@H]2[C@@H](c3ccc(F)cc3)N3C(=O)N(c4cccc(F)c4)C(=O)[C@@]3(Cc3ccc(Cl)cc3)[C@H]2C(=O)N1C1CCCCC1` belongs “inactive”.
